What is called AC50 is the concentration at which the activity in the assay is half-maximal.

The structures appear in SMILES notation. More than one record can exist for a structure, and the calls need not agree. Activity calls are given as the source filed them. How the source made its calls: active means hit-call score of the fitted dose curve at least 0.9, where 1 is the maximum; inactive means score below 0.9.

Here are results for six compounds from PubChem BioAssay (EPA / NIEHS).

Common to all, as to conditions: mRNA level, 48 h; actives raise or lower the signal
Read-out in experiment [1]: Heat shock 70 kDa protein 1 (HSPA1A), gene 3303
Nature of the experiment: LTEA_HepaRG_HSPA1A: Life Technologies and Expression Analysis (LTEA) Assay for Heat shock 70 kDa protein 1 (HSPA1A) using HepaRG (AID 2283502). The essentials: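 HSPA1A induction in human HepaRG liver cells is measured after 48 h of chemical treatment (100 uM maximum, 0.5% DMSO vehicle). Expression comes from qRT-PCR normalized to endogenous controls.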

Read-out in experiment [2]: 3-Hydroxy-3-Methylglutaryl-CoA Synthase 2 (HMGCS2), HMGCS2 (gene 3158)
Nature of the experiment: LTEA_HepaRG_HMGCS2: Life Technologies and Expression Analysis (LTEA) Assay for 3-Hydroxy-3-Methylglutaryl-CoA Synthase 2 (HMGCS2) using HepaRG (AID 2283504). The essentials:
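HepaRG, plated 48 h then switched to serum-free induction media; cmpd 8-pt, max 100 uM, 1/2-log, 0.5% DMSO, n=2, 48 h. HMGCS2 mRNA by Fluidigm TaqMan qRT-PCR, ACTB/GAPDH/POLR2A norm; bidirectional fit vs DMSO.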

Read-out in another experiment: HGF (gene 3082)
Nature of the experiment: LTEA_HepaRG_HGF: Life Technologies and Expression Analysis (LTEA) Assay for Hepatocyte Growth Facto (HGF) using HepaRG (AID 2283505). The essentials: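 Read-out is HGF transcript level by qRT-PCR, normalized to three housekeeping genes, fitted bidirectionally against 0.5% DMSO vehicle. Human HepaRG cells received test chemicals for 48 h at up to 100 uM.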

Read-out in experiment [3]: Insulin Like Growth Factor 1 (IGF1), IGF1 (gene 3479)
Nature of the experiment: LTEA_HepaRG_IGF1: Life Technologies and Expression Analysis (LTEA) Assay for Insulin Like Growth Factor 1 (IGF1) using HepaRG (AID 2283506). The essentials: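 Using human HepaRG liver cells, IGF1 transcript induction or suppression is measured 48 h after dosing across eight concentrations capped at 100 uM. Values derive from bidirectional concentration-response fitting with DMSO as baseline.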

Read-out in experiment [4]: Intercellular Adhesion Molecule 1 (ICAM1), ICAM1 (gene 3383)
Nature of the experiment: LTEA_HepaRG_ICAM1: Life Technologies and Expression Analysis (LTEA) Assay for Intercellular Adhesion Molecule 1 (ICAM1) using HepaRG (AID 2283507). The essentials: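 Readout is qRT-PCR mRNA level, normalized to three housekeeping genes and fitted bidirectionally against 0.5% DMSO vehicle. Human HepaRG cultures received compound for 48 h, top concentration 100 uM with half-log dilutions.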

Read-out in experiment [5]: Interleukin 6 (IL6), IL6 (gene 3569)
Nature of the experiment: LTEA_HepaRG_IL6: Life Technologies and Expression Analysis (LTEA) Assay for Interleukin 6 (IL6) using HepaRG (AID 2283509). The essentials:
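HepaRG, ~100,000 cells/well, 48 h pre-culture; serum-free induction medium; cmpd 8-pt half-log from 100 uM, 0.5% DMSO, duplicate, 48 h. Lysis in RLT, TaqMan qRT-PCR; gain or loss vs DMSO.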

Read-out in experiment [6]: Interleukin 6 Receptor (IL6R), IL6R (gene 3570)
Nature of the experiment: LTEA_HepaRG_IL6R: Life Technologies and Expression Analysis (LTEA) Assay for Interleukin 6 Receptor (IL6R) using HepaRG (AID 2283510). The essentials:
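Concentration-response in human liver HepaRG cells: eight concentrations from 100 uM downward by half-logs, 48 h exposure, 0.5% DMSO vehicle. IL6R mRNA change measured by qRT-PCR and fitted in both directions relative to vehicle.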

Read-out in experiment [7]: Potassium channel subfamily K member 1 (KCNK1), KCNK1 (gene 3775)
Nature of the experiment: LTEA_HepaRG_KCNK1: Life Technologies and Expression Analysis (LTEA) Assay for Potassium channel subfamily K member 1 (KCNK1) using HepaRG (AID 2283511). The essentials: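 Gain or loss of KCNK1 mRNA is the read-out, quantified by qRT-PCR against three housekeeping genes after 48 h chemical treatment of human HepaRG liver cells. Concentrations ran from 100 uM downward in half-log steps, vehicle 0.5% DMSO.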

Read-out in experiment [8]: Keratin 19 (KRT19), KRT19 (gene 3880)
Nature of the experiment: LTEA_HepaRG_KRT19: Life Technologies and Expression Analysis (LTEA) Assay for Keratin 19 (KRT19) using HepaRG (AID 2283512). In short, it runs like this: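 KRT19 transcript levels, measured by Fluidigm qRT-PCR against three housekeeping genes, are fitted for gain or loss of signal relative to DMSO. Human HepaRG cells receive test chemicals (top 100 uM, half-log steps, 0.5% DMSO) for 48 hours.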

Read-out in experiment [9]: JUN Transcription Factor, JUN (gene 3725)
Nature of the experiment: LTEA_HepaRG_JUN: Life Technologies and Expression Analysis (LTEA) Assay for JUN Transcription Factor using HepaRG (AID 2283513). The essentials:
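Human HepaRG liver cells receive test chemicals in 0.5% DMSO for 48 h across an eight-point range topping at 100 uM. Expression changes in JUN are scored in both directions against the DMSO vehicle.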

Read-out in experiment [10]: Lipase C (LIPC), LIPC (gene 3990)
Nature of the experiment: LTEA_HepaRG_LIPC: Life Technologies and Expression Analysis (LTEA) Assay for Lipase C (LIPC) using HepaRG (AID 2283514). The essentials: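 Read-out is LIPC transcript level by TaqMan qRT-PCR, normalized to three housekeeping genes, after 48 h chemical treatment of human HepaRG liver cells. Curves span eight concentrations topping at 100 uM; activity in either direction scored relative to 0.5% DMSO.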

Read-out in experiment [11]: Lipoprotein lipase (LPL), LPL (gene 4023)
Nature of the experiment: LTEA_HepaRG_LPL: Life Technologies and Expression Analysis (LTEA) Assay for Lipoprotein lipase (LPL) using HepaRG (AID 2283515). The essentials: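 Read-out is LPL transcript level by qRT-PCR, normalized to three housekeeping genes and fitted bidirectionally against the DMSO control. Human HepaRG cells received chemicals for 48 h at up to 100 uM.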

Read-out in experiment [12]: MicroRNA 122 (MIR122), gene 406906
Nature of the experiment: LTEA_HepaRG_MIR122: Life Technologies and Expression Analysis (LTEA) Assay for MicroRNA 122 (MIR122) using HepaRG (AID 2283516). Further: the transcript read is the microRNA miR-122. In short, it runs like this:
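HepaRG, 48 h exposure, 8-pt half-log from 100 uM, 0.5% DMSO; TaqMan qRT-PCR; bidirectional fit vs DMSO.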

Read-out in experiment [13]: matrix metalloproteinase-10 (MMP10), MMP10 (gene 4319)
Nature of the experiment: LTEA_HepaRG_MMP10: Life Technologies and Expression Analysis (LTEA) Assay for matrix metalloproteinase-10 (MMP10) using HepaRG (AID 2283517). The essentials: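 Gain or loss of MMP10 mRNA is fitted relative to the 0.5% DMSO vehicle. The human hepatic line HepaRG receives a 48-hour serum-free exposure, in duplicate, with a maximum concentration of 100 uM.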

Read-out in experiment [14]: matrix metalloproteinase-3 (MMP3), MMP3 (gene 4314)
Nature of the experiment: LTEA_HepaRG_MMP3: Life Technologies and Expression Analysis (LTEA) Assay for matrix metalloproteinase-3 (MMP3) using HepaRG (AID 2283519). In short, it runs like this: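 HepaRG, human; 48 h dosing, 8 conc. (max 100 uM, half-log), duplicate, 0.5% DMSO. Readout: MMP3 transcript by Fluidigm TaqMan qRT-PCR, ACTB/GAPDH/POLR2A-normalised. Gain or loss fitted vs DMSO.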

Read-out in experiment [15]: Paternally Expressed 10 (PEG10), PEG10 (gene 23089)
Nature of the experiment: LTEA_HepaRG_PEG10: Life Technologies and Expression Analysis (LTEA) Assay for Paternally Expressed 10 (PEG10) using HepaRG (AID 2283520).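 On AC50: PEG10 transcript by qRT-PCR normalised to ACTB GAPDH and POLR2A.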 The essentials:
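Chemicals tested on HepaRG cells for 48 h, highest concentration 100 uM. PEG10 expression assessed by qRT-PCR relative to DMSO control.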

Read-out in experiment [16]: Hypoxia-inducible factor 1-alpha (Homo sapiens) (UniProt Q16665)
Nature of the experiment: LTEA_HepaRG_HIF1A: Life Technologies and Expression Analysis (LTEA) Assay for Hypoxia-inducible factor 1 (HIF1A) Trancription factor using HepaRG (AID 2283503). In short, it runs like this:
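HepaRG, 48 h exposure, 8-pt half-log series from 100 uM, 0.5% DMSO vehicle, duplicates. Readout: HIF1A transcript by qRT-PCR (Fluidigm array), housekeeping-normalised. Bidirectional curve fit vs DMSO baseline.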

Read-out in the next experiment: MYC, MYC (gene 4609)
Nature of the experiment: LTEA_HepaRG_MYC: Life Technologies and Expression Analysis (LTEA) Assay for MYC using HepaRG (AID 2283518). The essentials: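 HepaRG, ~100,000 cells/well, collagen I; 48 h plating; serum-free induction medium; 48 h dosing, duplicate, 100 uM top, half-log, 0.5% DMSO; total RNA → qRT-PCR MYC; gain/loss fit vs DMSO.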

Read-out in experiment [17]: Nuclear factor NF-kappa-B p105 subunit (Homo sapiens) (UniProt P19838)
Nature of the experiment: LTEA_HepaRG_NFKB1: Life Technologies and Expression Analysis (LTEA) Assay for Nuclear Factor Kappa B Subunit 1 (NFKB1) using HepaRG (AID 2283521). The essentials:
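Differentiated human HepaRG cells were exposed for 48 h in serum-free induction medium to eight concentrations (top 100 uM, half-log steps, 0.5% DMSO), in duplicate. NFKB1 mRNA was measured by TaqMan qRT-PCR, normalized to ACTB/GAPDH/POLR2A, and fitted bidirectionally against DMSO.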

Sequence of Hypoxia-inducible factor 1-alpha (Homo sapiens) (Q16665 whole entry, looked up): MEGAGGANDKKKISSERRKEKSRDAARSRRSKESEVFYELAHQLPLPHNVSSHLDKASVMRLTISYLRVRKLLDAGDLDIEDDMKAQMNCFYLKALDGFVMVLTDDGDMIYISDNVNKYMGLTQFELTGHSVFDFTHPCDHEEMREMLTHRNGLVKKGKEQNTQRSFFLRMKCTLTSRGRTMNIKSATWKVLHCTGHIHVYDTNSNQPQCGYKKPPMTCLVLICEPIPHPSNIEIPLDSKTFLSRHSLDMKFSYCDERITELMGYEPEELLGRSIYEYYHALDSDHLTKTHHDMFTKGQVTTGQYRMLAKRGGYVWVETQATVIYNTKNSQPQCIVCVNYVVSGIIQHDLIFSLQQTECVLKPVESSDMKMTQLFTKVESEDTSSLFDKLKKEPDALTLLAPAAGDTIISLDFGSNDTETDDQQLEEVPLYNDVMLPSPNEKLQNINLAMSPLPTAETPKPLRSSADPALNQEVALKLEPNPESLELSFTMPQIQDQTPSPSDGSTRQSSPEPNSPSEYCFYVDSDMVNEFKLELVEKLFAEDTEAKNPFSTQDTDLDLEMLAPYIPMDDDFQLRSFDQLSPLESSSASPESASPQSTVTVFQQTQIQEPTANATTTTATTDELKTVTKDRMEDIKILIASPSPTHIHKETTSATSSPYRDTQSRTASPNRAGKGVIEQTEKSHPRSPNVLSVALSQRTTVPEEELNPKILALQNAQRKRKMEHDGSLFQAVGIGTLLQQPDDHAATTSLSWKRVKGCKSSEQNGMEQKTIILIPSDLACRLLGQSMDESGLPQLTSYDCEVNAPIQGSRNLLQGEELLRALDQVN
Sequence of Nuclear factor NF-kappa-B p105 subunit (Homo sapiens) (P19838 whole entry, looked up): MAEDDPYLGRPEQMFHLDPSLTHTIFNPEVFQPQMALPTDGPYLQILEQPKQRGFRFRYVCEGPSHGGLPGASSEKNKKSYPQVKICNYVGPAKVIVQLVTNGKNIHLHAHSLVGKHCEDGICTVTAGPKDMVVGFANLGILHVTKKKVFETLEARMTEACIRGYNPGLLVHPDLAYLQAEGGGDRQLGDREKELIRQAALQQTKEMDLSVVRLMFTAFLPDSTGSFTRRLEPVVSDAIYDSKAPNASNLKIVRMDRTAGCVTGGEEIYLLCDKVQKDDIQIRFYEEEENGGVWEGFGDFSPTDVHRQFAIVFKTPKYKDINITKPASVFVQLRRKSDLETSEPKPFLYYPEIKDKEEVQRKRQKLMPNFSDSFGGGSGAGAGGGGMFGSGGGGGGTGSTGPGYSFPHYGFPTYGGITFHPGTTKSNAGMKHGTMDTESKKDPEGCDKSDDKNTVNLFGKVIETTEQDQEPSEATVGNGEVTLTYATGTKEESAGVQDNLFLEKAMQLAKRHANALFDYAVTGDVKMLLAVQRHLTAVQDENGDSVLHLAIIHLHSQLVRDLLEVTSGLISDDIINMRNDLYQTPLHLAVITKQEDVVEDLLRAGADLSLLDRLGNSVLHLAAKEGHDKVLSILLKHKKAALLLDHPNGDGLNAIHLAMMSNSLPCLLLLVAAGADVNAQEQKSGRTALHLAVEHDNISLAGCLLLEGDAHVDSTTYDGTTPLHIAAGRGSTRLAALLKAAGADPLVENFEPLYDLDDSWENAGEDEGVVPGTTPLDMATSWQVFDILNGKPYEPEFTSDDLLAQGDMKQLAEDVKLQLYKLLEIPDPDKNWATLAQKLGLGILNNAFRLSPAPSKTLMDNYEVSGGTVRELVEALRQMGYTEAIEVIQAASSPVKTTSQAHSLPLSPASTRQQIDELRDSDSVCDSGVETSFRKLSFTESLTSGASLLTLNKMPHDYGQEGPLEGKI

With `CN(C)[C@@H]1C(=O)C(C(N)=O)=C(O)[C@@]2(O)C(=O)C3=C(O)c4c(O)cccc4[C@@](C)(O)[C@H]3[C@H](O)[C@@H]12`, the call (in [1]; in experiment [2]; with HGF (gene 3082); in experiment [3]; in experiment [4]; in experiment [5]) was inactive. The result in [6], in experiment [7], in experiment [8], in [9], in experiment [10] and in [11] was inactive. Moreover, the outcome in experiment [12], in experiment [13], in [14] and in experiment [15] was inactive. For the same compound, in experiment [14], the half-maximal activity concentration (AC50) was 5.76 µM (active).
For `CNC(=O)ON=C(SC)C(=O)N(C)C`, the compound was classed as inactive (in experiment [1]; in experiment [16]; in experiment [2]; in the experiment with HGF (gene 3082); in experiment [3]; in experiment [4]). Further, the compound was classed as inactive in experiment [5], in experiment [6], in experiment [7], in experiment [8], in experiment [10] and in experiment [12]. In addition, the outcome was “inactive” in [13]; “inactive” with MYC, MYC (gene 4609); “inactive” in [14]; “inactive” in [15]; “inactive” in [17]. Also, in experiment [11], the half-maximal activity concentration (AC50) is 289 nM (active).
Consider `CCCSP(=O)(OCC)Oc1ccc(Br)cc1Cl` (stereo not drawn), for which the call (in [1]; in [16]; in experiment [2]; with HGF (gene 3082); in [3]; in experiment [4]) was inactive. Moreover, the outcome in experiment [5], in experiment [6], in experiment [7], in experiment [8], in experiment [10] and in experiment [11] was inactive. Besides, the outcome in experiment [12], in experiment [13], in experiment [14], in experiment [15] and in [17] was inactive.
In the case of `COP(=O)(OC)SCn1c(=O)oc2cc(Cl)cnc21`, the result in [1], in experiment [16], in [2], in [3], in experiment [4] and in experiment [5] was inactive. For the same compound, the result in experiment [6], in [7], in experiment [8], in [11], in experiment [12] and in experiment [13] was inactive. The outcome in [14] and in experiment [17] was inactive. The half-maximal activity concentration (AC50) with HGF (gene 3082) was 65.9 µM (active); in [10], 79.1 µM (active); in experiment [15] it was 62.4 µM (active).
Regarding `Nc1nc(N)nc(NC2CC2)n1`, the call (in [1]; in experiment [16]; in experiment [2]; in the experiment with HGF (gene 3082); in [3]; in experiment [4]) was inactive. For the same compound, the call in experiment [5], in experiment [6], in [7], in experiment [8], in experiment [9] and in experiment [10] was inactive. Besides, the compound was classed as inactive in experiment [11], in experiment [12], in experiment [13], in experiment [14], in experiment [15] and in experiment [17].
On to `CCCSP(=O)(OCC)SCCC`, for which the call (in experiment [1]; in experiment [16]; in experiment [2]; with HGF (gene 3082); in [4]; in [5]) was inactive. The outcome in experiment [6], in experiment [7], in [8], in [10], in [11] and in [12] was inactive. For the same compound, the result in experiment [13], in experiment [14] and in experiment [15] was inactive. In experiment [3], the AC50 was 27.7 µM (active).
